Compound activity as filed in PubChem BioAssay.
This is a sample that favours compounds with a hit; in the whole collection about 32% have one here.
CYP2C19 inh: human CYP2C19 inhibition; inhibition, % at 5 µM; P33261; hit rate 21% among 96,000; CYP2C19 Supersomes, luciferin-H EGE luminescence, 30 min;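 active = CYP2C19 inhibition above a set limit at 5 µM in the primary screen, cut at about 50% in these data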;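 note: plate controls were negative control wells for no effect and 2.5 mM tranylcypromine positive control for full effect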
PostGolgi ctrl: growth of the yeast control strain, post-Golgi counter-screen; hit rate 5% among 98,000; efflux-deficient yeast background strain, growth absorbance A615, 16 h; inhibition, % at 10 µM
CYP2C9 act: activators of human CYP2C9 | P11712 | activation factor at 5 µM | hit rate 1.4% among 96,000 | recombinant CYP2C9, luciferin-H conversion, luminescence; hits give high values; factor 1 = untreated enzyme, 0 = blocked | AID 1024;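 active = activation factor of 2 or more for CYP2C9 at a 5 µM dose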;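 note: 0 = sulfaphenazole-blocked wells and 1 = vehicle-only wells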
Target sequence (P11712 whole entry, looked up): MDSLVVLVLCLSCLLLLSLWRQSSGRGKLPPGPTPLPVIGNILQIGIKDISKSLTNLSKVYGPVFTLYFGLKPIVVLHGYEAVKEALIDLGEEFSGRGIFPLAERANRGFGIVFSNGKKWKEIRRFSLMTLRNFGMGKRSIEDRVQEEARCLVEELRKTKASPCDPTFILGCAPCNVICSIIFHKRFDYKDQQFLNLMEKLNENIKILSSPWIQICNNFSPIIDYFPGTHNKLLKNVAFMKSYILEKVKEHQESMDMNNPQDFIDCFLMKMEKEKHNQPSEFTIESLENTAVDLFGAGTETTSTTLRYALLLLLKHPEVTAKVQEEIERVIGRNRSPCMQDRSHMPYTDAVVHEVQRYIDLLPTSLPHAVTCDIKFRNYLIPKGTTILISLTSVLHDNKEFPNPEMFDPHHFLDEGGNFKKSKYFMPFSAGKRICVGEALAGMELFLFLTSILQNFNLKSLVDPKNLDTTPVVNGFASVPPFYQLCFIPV
CYP2C9 inh: human CYP2C9 inhibition; CYP2C9 Supersomes, luciferin-H conversion, luminescence; hit rate 20% among 96,000; inhibition, % at 5 µM;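 active = blocking of liver enzyme CYP2C9 beyond about 50% at 5 µM, limit read from the data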
PostGolgi yeast: growth inhibition of a yeast mutant, post-Golgi transport screen; post-Golgi transport phenotypic cell assay; inhibition, % at 10 µM; hit rate 0.9% among 98,000; AID 739;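 note: yeast cells grown in 1536-well plates; yeast grown about 18 h at 30C before absorbance read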
CYP2C19 act: cytochrome P450 2C19 (human) activation. P33261. recombinant CYP2C19, luciferin-H EGE luminescence; hits give high values; 0 = fully inhibited enzyme, 1 = untreated enzyme. activation factor at 5 µM. 96,000 tested, under 10 active. AID 1025;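 active = activation factor of at least 2 at 5 µM in the primary screen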;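 note: 0 = wells with 2.5 mM tranylcypromine and 1 = vehicle-only wells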
The depositor's hits bear a star. Cut-off read from the data, not from the text of the source, unless noted: active = inhibition above about 30%; inactive = the rest.

O=C1/C(=C\Nc2ccc(Cl)cc2)CCN1c1ncccn1 was read as CYP2C19 inh 20, PostGolgi ctrl 5, CYP2C9 act 0.6, CYP2C9 inh 45, PostGolgi yeast -15 and CYP2C19 act 0.8.
Screening CC(C)OC(=O)c1cccc(C(=O)OCc2ccco2)n1 returned CYP2C19 inh 15, PostGolgi ctrl 24, CYP2C9 act 0.8, CYP2C9 inh 15, PostGolgi yeast 7 and CYP2C19 act 0.8.
For COc1ccc(OC)c(-c2cc(C(=O)N3CCN(c4ccccc4)CC3)no2)c1 the results were CYP2C19 inh 76*, PostGolgi ctrl 33*, CYP2C9 act 0.8, CYP2C9 inh 24, PostGolgi yeast -8 and CYP2C19 act 0.2.
`Cc1ccc2c(c1)N(CCC(=O)NCc1cccs1)C(=O)C(C)O2` (configuration not stated) gave CYP2C19 inh 97*, PostGolgi ctrl 6, CYP2C9 act 0.3, CYP2C9 inh 74*, PostGolgi yeast 11 and CYP2C19 act 0.
CN(CC(=O)Nc1nc2ccccc2s1)S(=O)(=O)c1ccc(Br)cc1 was read as CYP2C19 inh 16, PostGolgi ctrl 4, CYP2C9 act 0.8, CYP2C9 inh 17, PostGolgi yeast -5 and CYP2C19 act 0.8.
Screening S=c1nc(-c2ccco2)[nH][nH]1 returned CYP2C19 inh 2, PostGolgi ctrl 5, CYP2C9 act 1, CYP2C9 inh 4, PostGolgi yeast 25 and CYP2C19 act 1.
Screening CS(=O)(=O)c1ccc2nc(NC3(C(F)(F)F)N=C4SCCN4C3=O)sc2c1 (configuration not stated) returned CYP2C19 inh 6, PostGolgi ctrl -3, CYP2C9 act 0.1, CYP2C9 inh 92*, PostGolgi yeast -5 and CYP2C19 act 0.9.
`CCOC(=O)c1c(-c2ccc(C)s2)csc1NC(=O)c1ccco1` gave CYP2C19 inh -5, CYP2C9 act 1, CYP2C9 inh -4 and CYP2C19 act 1.1.
Screening Cc1ccsc1C1CC(=O)NC2=C1C(=O)CC(C)(C)C2 (configuration not stated) returned CYP2C19 inh -8, PostGolgi ctrl 7, CYP2C9 act 1.1, CYP2C9 inh -6, PostGolgi yeast 6 and CYP2C19 act 1.1.
Screening Cc1cc(N2CCC(C(=O)Nc3ccc(F)cc3)CC2)nc(-c2ccccc2)n1 returned CYP2C19 inh 82*, PostGolgi ctrl 4, CYP2C9 act 0.4, CYP2C9 inh 62*, PostGolgi yeast -4 and CYP2C19 act 0.2.
O=C(Nc1cccc(Cl)c1)N(CCCN1CCOCC1)Cc1ccccc1F was read as CYP2C19 inh 28, PostGolgi ctrl 4, CYP2C9 act 0.3, CYP2C9 inh 65*, PostGolgi yeast 0 and CYP2C19 act 0.7.
Screening CCOc1ccccc1CNS(=O)(=O)c1ccc2[nH]c(=O)sc2c1 returned CYP2C19 inh 96*, PostGolgi ctrl 15, CYP2C9 act 1, CYP2C9 inh 3, PostGolgi yeast -3 and CYP2C19 act 0.
`CCOC(=O)CNC(=O)Cn1cnc2ccc(S(=O)(=O)N3CCC(C)CC3)cc2c1=O` gave CYP2C19 inh -9, PostGolgi ctrl -8, CYP2C9 act 0.8, CYP2C9 inh 23, PostGolgi yeast 8 and CYP2C19 act 1.1.
O=Nc1ccc(NOC(=O)c2ccc(Br)cc2)cc1 was read as CYP2C19 inh 17, PostGolgi ctrl 0, CYP2C9 act 0.9, CYP2C9 inh 10, PostGolgi yeast 2 and CYP2C19 act 0.8.
CCCCN(C(=O)NC(=O)Nc1ccccc1OCC)S(C)(=O)=O was read as CYP2C19 inh 54*, PostGolgi ctrl 14, CYP2C9 act 0.2, CYP2C9 inh 79*, PostGolgi yeast 0 and CYP2C19 act 0.5.
`O=S(Cc1ccc(Cl)cc1)CC(O)COc1ccc(Cl)cc1` (configuration not stated) gave CYP2C19 inh 27, PostGolgi ctrl 8, CYP2C9 act 0.8, CYP2C9 inh 22, PostGolgi yeast 0 and CYP2C19 act 0.7.
